The source made the active and inactive calls.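 The calls were made as follows, unless noted: active = inhibition of the reporter signal at or above 50%; inactive = inhibition below 50%.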

A short description of experiment [1]: inhibitors of TNFa-induced NFkB p65 translocation, primary screen, imaging, HUVEC, MLSMR starter and 10KST1 sets (AID 438;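 active = inhibition above 20% together with a positive visual image hit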;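 also: compound added about 3h40 before a 20 min TNFalpha stimulation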;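 as to inhibition: signal is the nuclear over cytoplasmic p65 intensity ratio per well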). Particulars: HUVEC TNFa-induced p65 nuclear translocation; cell count: measured here: nuclei count (cytotoxicity indicator), at 2.08 µM; inhibition: at 2 µM, stronger effect = higher value, 0% TNFa-plus-vehicle, 100% no-TNFa wells.
Experiment [2] can be described thus: inhibitors of mutant huntingtin aggregation, primary screen, imaging, exon1htt(103Q)mCFP cells, high-content imaging (AID 483;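 active = visual image review flags a hit and inhibition of aggregation exceeds 20%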;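 also: compound exposure lasted 3 days before fixation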;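 as to nuclei count: percent of the per-plate median nuclei count of sample wells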). Particulars: exon1htt(103Q)mCFP cell line, aggregate imaging, at 2 µM; inhibition of aggregation: stronger effect = higher value; nuclei count: measured here: cell count, toxicity.
Experiment [3] can be described thus: inhibitors of E-selectin induction by TNFa, primary screen, imaging, HUVEC, immunofluorescence, MLSMR starter and 10KST1 sets (AID 487;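 active = visually confirmed hit in the image check and inhibition above 20%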;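 as to inhibition: signal is fraction of cell area covered by stained E-selectin grains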;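 as to nuclei count: 100% = median nuclei count of all wells on the same plate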). Particulars: HUVEC TNFalpha-induced E-selectin immunofluorescence imaging, at 2 µM; inhibition: stronger effect = higher value; nuclei count: measured here: cell number, toxicity.
Experiment [4] addresses Voltage-gated potassium channel subunit beta-2 (Rattus norvegicus) (UniProt P62483). Nature of the experiment: KvBeta enzyme negative modulators, primary screen, biochemical, NADPH fluorescence (AID 622;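 active = fluorescence slope higher than the sample average by over 3 SD, cut at about -0.22 in these data, passing the limit was not always enough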;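 also: slope of raw intensity against log time taken from 70 to 1610 s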). Particulars: recombinant KvBeta, 4-cyanobenzaldehyde reduction, at 10 µM, stronger effect = higher value.
Experiment [5] shares this target. Nature of the experiment: KvBeta positive modulators, primary screen, biochemical, NADPH fluorescence (AID 623;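 active = NADPH fluorescence slope more negative than the mean of all samples by about 3 SD, 99.7% confidence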;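 also: fluorescence intensity change per second fitted from 20 to 320 s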). Particulars: Recombinant KvBeta, NADPH fluorescence decrease slope, 10 min; at 10 µM; stronger effect = lower value.
Experiment [6] concerns the target Alpha-2C adrenergic receptor (Homo sapiens) (UniProt P18825). The experiment can be described thus: modulators of alpha2C/GIRK thallium flux, primary screen, cell-based, HEK293 alpha2C/GIRK1/2 (AID 624;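 active = fluorescence slope after compound addition differing from the mean of all screened samples at 99.7% confidence, in either direction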;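 also: slope of fluorescence ratio to pre-addition baseline per second over 15 to 24 s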). Particulars: thallium flux BTC fluorescence, at 10 µM, actives lie on both sides.
Experiment [7] can be described thus: inhibitors of Sendai virus-induced IRF3 signaling, primary screen, TLR/RLR signaling modifier project, cell-based, Sendai virus stimulus, luciferase, 10K MLSCN set (AID 602276;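 active = inhibition at or above 50% at 10 µM; inactive = inhibition below 50%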;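 also: firefly luciferase from ISG56 promoter only with Renilla not read in this screen; 0% = Sendai virus plus DMSO and 100% = medium plus DMSO without virus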). The note with it: HEK293 RL24 IRF3 luciferase reporter, at 10 µM, stronger effect = higher value. A general note: Reporter assays use an easily measured gene product as a stand-in for the process of interest.

Experiment [8] is described as follows: inhibitors of poly I:C-induced TLR3 signaling, primary screen, cell-based, poly I:C stimulus, luciferase, 10K MLSCN set (AID 602277). Particulars: HEK293-TLR3 RL24 IRF3 luciferase reporter, at 10 µM, stronger effect = higher value.

Alpha-2C adrenergic receptor (Homo sapiens), sequence (P18825 whole entry, looked up): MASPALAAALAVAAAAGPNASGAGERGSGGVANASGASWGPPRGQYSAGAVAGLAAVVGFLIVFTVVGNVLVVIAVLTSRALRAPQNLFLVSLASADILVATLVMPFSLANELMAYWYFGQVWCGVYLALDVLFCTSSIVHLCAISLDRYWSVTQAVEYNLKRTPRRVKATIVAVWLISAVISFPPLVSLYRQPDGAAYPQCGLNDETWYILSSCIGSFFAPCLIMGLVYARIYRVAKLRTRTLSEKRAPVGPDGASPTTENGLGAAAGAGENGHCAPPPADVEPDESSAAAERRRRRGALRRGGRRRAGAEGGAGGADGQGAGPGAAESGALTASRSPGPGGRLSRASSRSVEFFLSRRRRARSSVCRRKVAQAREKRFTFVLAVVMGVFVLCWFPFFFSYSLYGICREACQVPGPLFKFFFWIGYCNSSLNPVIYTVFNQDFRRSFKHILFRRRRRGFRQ
Voltage-gated potassium channel subunit beta-2 (Rattus norvegicus), sequence (P62483 whole entry, looked up): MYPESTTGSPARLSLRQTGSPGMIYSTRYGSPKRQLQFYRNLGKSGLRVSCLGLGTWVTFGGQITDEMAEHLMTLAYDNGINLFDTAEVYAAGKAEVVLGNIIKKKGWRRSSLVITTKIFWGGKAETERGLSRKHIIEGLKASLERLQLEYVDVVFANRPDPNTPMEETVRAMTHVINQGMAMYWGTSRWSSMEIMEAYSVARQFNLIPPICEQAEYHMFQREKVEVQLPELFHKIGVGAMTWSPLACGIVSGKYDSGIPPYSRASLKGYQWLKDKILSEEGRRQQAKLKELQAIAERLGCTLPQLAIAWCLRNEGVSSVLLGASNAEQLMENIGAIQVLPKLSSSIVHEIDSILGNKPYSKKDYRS

As usually defined, the inhibition is the drop in the measured response relative to a control, in per cent. As for `COc1cccc(-c2nc(CS(=O)(=O)CC(=O)NCc3ccc(Cl)cc3)c(C)o2)c1`, the cell count in experiment [1] came to 840. Also, the inhibition in experiment [1] was -2.3% (inactive); in experiment [3], -41.4% (inactive); in experiment [7] it was -3.28% (inactive); in experiment [8], 18% (inactive). In addition, the inhibition of aggregation in experiment [2] was -4.4% (inactive). The nuclei count in experiment [2] was 122%; in experiment [3] it was 118%. The fluorescence slope in experiment [4] was -0.554 (inactive). Besides, the NADPH fluorescence slope in experiment [5] was 1.6e-06 (inactive). For the same molecule, the slope in experiment [6] was 0.00669 (inactive).
Turning to `COc1cccc(NC(=O)COC(=O)c2ccco2)c1`, in experiment [1], the cell count is 393. The inhibition in experiment [1] is -4% (inactive); in experiment [3], -0.6% (inactive); in experiment [7], 13.4% (inactive); in experiment [8], 20.6% (inactive). In experiment [2], the inhibition of aggregation is -17.7% (inactive). Moreover, the nuclei count in experiment [2] came out at 92.3%; in experiment [3] it was 122%. For the same molecule, the fluorescence slope in experiment [4] was -0.47 (inactive). Also, the NADPH fluorescence slope in experiment [5] was 7.3e-06 (inactive). In experiment [6], the slope was 0.00724 (inactive).
In the case of `CC(=O)Nc1cccc(NC(=O)c2oc3ccccc3c2C)c1`, the cell count in experiment [1] is 343. In addition, the inhibition in experiment [1] was -0.2% (inactive); in experiment [3] it was -9.3% (inactive); in experiment [7], -37.4% (inactive); in experiment [8], -104% (inactive). Also, in experiment [2], the inhibition of aggregation was 0.5% (inactive). Also, the nuclei count in experiment [2] is 98.8%; in experiment [3], 112%. In experiment [4], the fluorescence slope is -0.521 (inactive). Moreover, the NADPH fluorescence slope in experiment [5] is 1.6e-05 (inactive). The slope in experiment [6] is 0.00572 (inactive).
`C=CCn1c(-c2cccs2)nc2nc3ccccc3nc21`: the cell count in experiment [1] was found to be 546. Moreover, the inhibition was -5.4% (inactive) in experiment [1], -77.5% (inactive) in experiment [3], -3.42% (inactive) in experiment [7] and 2.94% (inactive) in experiment [8]. Further, the inhibition of aggregation in experiment [2] is -7.5% (inactive). The nuclei count came to 90.1% in experiment [2] and 141% in experiment [3]. The fluorescence slope in experiment [4] is -0.602 (inactive). Moreover, in experiment [5], the NADPH fluorescence slope is 4.4e-06 (inactive). Also, in experiment [6], the slope was 0.0057 (inactive).
Turning to `CC(C)C(OC(=O)c1ccco1)C(=O)NCc1ccccc1` (centres undefined), in experiment [1], the cell count came out at 489. Further, the inhibition in experiment [1] was 5% (inactive); in experiment [3], -122% (inactive); in experiment [7], 11.3% (inactive); in experiment [8] it was 10.5% (inactive). For the same molecule, in experiment [2], the inhibition of aggregation was -10.8% (inactive). The nuclei count in experiment [2] stood at 108%; in experiment [3] it was 126%. In addition, the fluorescence slope in experiment [4] is -0.443 (inactive). Moreover, in experiment [5], the NADPH fluorescence slope is 2.2e-05 (inactive). Also, the slope in experiment [6] is 0.00599 (inactive).
With `O=C(CC(=O)c1cc(Cl)ccc1O)c1ccccc1`, the cell count in experiment [1] was 435. Moreover, the inhibition in experiment [1] was 3.8% (inactive); in experiment [3], -68.1% (inactive); in experiment [7], -30.5% (inactive); in experiment [8], -67.7% (inactive). For the same molecule, the inhibition of aggregation in experiment [2] was -1.9% (inactive). Besides, the nuclei count in experiment [2] came to 99.3%; in experiment [3], 126%. In experiment [4], the fluorescence slope is -0.41 (inactive). The NADPH fluorescence slope in experiment [5] was 2.8e-05 (inactive). Further, the slope in experiment [6] was 0.00798 (inactive).
On to `O=S(=O)(NCc1cn2ccsc2n1)c1ccc2c(c1)OCCO2`, for which the cell count in experiment [1] is 600. For the same molecule, the inhibition in experiment [1] is 8.2% (inactive); in experiment [3], 51.6% (inactive); in experiment [7] it was 5.63% (inactive); in experiment [8], 11.2% (inactive). Also, in experiment [2], the inhibition of aggregation was -3.9% (inactive). Further, the figures for the nuclei count in experiment [2] and in experiment [3] were 71% and 72.2%, respectively. The fluorescence slope in experiment [4] is -0.502 (inactive). Moreover, the NADPH fluorescence slope in experiment [5] is -3.9e-05 (inactive). In addition, the slope in experiment [6] was 0.00564 (inactive).
For the molecule `Cc1nc2ncnn2c(C)c1CCC(=O)NCCCN1CCN(c2cccc(Cl)c2)CC1`, in experiment [1], the cell count is 352. In addition, the inhibition is -2% (inactive) in experiment [1], -40.4% (inactive) in experiment [3], 4.7% (inactive) in experiment [7] and 16.9% (inactive) in experiment [8]. Besides, in experiment [2], the inhibition of aggregation was -0.5% (inactive). The nuclei count in experiment [2] was 99.1%; in experiment [3] it was 107%. Besides, the fluorescence slope in experiment [4] was -0.505 (inactive). In experiment [5], the NADPH fluorescence slope was -5.1e-05 (inactive). Moreover, in experiment [6], the slope is 0.0065 (inactive).
For `O=C(c1ccc2nc(N3CCCCC3)sc2c1)N1CCN(c2ccccn2)CC1`, the cell count in experiment [1] amounted to 669. Besides, the inhibition in experiment [1] is -0.8% (inactive); in experiment [3], 5% (inactive); in experiment [7], -4.41% (inactive); in experiment [8], 3.71% (inactive). Also, the inhibition of aggregation in experiment [2] was -24.8% (inactive). The nuclei count is 99.9% in experiment [2] and 118% in experiment [3]. Further, in experiment [4], the fluorescence slope is -0.589 (inactive). In experiment [5], the NADPH fluorescence slope is 5.6e-06 (inactive). Further, the slope in experiment [6] was 0.00632 (inactive).
Regarding `O=C(Nc1ccc2snnc2c1)N1CCSCC1`, the cell count in experiment [1] is 407. Moreover, the inhibition in experiment [1] was -3% (inactive); in experiment [3], 12.4% (inactive); in experiment [7], -5.1% (inactive); in experiment [8], 3.28% (inactive). In experiment [2], the inhibition of aggregation is 1.8% (inactive). Moreover, the nuclei count came to 97.6% in experiment [2] and 106% in experiment [3]. In experiment [4], the fluorescence slope is -0.371 (inactive). Moreover, the NADPH fluorescence slope in experiment [5] was -1.5e-05 (inactive). Besides, the slope in experiment [6] is 0.00608 (inactive).
Regarding `CC1CCc2nn(CC(=O)NCCCN3CCOCC3)cc2C1` (centres undefined), the cell count in experiment [1] was determined as 608. Also, the inhibition was 10.3% (inactive) in experiment [1], 28.4% (inactive) in experiment [3], 8.95% (inactive) in experiment [7] and 36.3% (inactive) in experiment [8]. The inhibition of aggregation in experiment [2] was -17.8% (inactive). In addition, the nuclei count in experiment [2] was 125%; in experiment [3], 107%. For the same molecule, the fluorescence slope in experiment [4] was -0.578 (inactive). Also, the NADPH fluorescence slope in experiment [5] is -1.9e-05 (inactive). Also, in experiment [6], the slope was 0.0058 (inactive).
Take `COc1ccccc1S(=O)(=O)Cc1ccc(C(=O)N2CCN(c3ccc(C)cc3)C(C)C2)o1` (centres undefined): the cell count in experiment [1] was found to be 566. The inhibition in experiment [1] was 6.1% (inactive); in experiment [3], -2.9% (inactive); in experiment [7], 16.6% (inactive); in experiment [8], 22.5% (inactive). Moreover, the inhibition of aggregation in experiment [2] is -8.4% (inactive). Further, the nuclei count in experiment [2] came out at 117%; in experiment [3], 91.7%. Also, the fluorescence slope in experiment [4] was -0.527 (inactive). Besides, the NADPH fluorescence slope in experiment [5] is -2.9e-05 (inactive). Further, the slope in experiment [6] was 0.00593 (inactive).
In the case of `CCOC(=O)c1ccc(NS(=O)(=O)c2cccc3nsnc23)cc1`, in experiment [1], the cell count was determined as 387. In addition, the inhibition in experiment [1] is -6.2% (inactive); in experiment [3], -63.9% (inactive); in experiment [7], -5.26% (inactive); in experiment [8], 0.648% (inactive). For the same molecule, the inhibition of aggregation in experiment [2] is 18.9% (inactive). Besides, the results for the nuclei count in experiment [2] and in experiment [3] were 83.1% and 104%, respectively. In addition, in experiment [4], the fluorescence slope is -0.409 (inactive). The NADPH fluorescence slope in experiment [5] was 4.3e-05 (inactive). In addition, the slope in experiment [6] was 0.00792 (inactive).
Regarding `O=C(c1ccco1)N1CCN(C(=O)c2cc3c(s2)-c2ccccc2OC3)CC1`, in experiment [1], the cell count amounted to 684. Moreover, the inhibition in experiment [1] is -5% (inactive); in experiment [3] it was 4.9% (inactive); in experiment [7], -15% (inactive); in experiment [8], -25.8% (inactive). The inhibition of aggregation in experiment [2] is -23% (inactive). Moreover, the nuclei count in experiment [2] was 131%; in experiment [3], 102%. Besides, the fluorescence slope in experiment [4] was -0.0429 (inactive). In addition, the NADPH fluorescence slope in experiment [5] was 3.2e-05 (inactive). Further, the slope in experiment [6] is 0.00801 (inactive).
